Screening data deposited in PubChem by Broad Institute.
An excerpt weighted towards active compounds, which were near 8.1% of everything screened.
NOMO-1 viab – STK33 inhibitor candidate reducing NOMO-1 cell viability; NOMO-1 AML viability, CellTiter-Glo luminescence, 72 h; inhibition, % (no concentration beside the values); 37,000 tested, 7.5% active; in the data active means inhibition above about 80%; inconclusive means no clear call, values can overlap the other calls
MITF inhib – MITF inhibition | AID 2240 | inhibition, % (concentration not given with the values) | 37,000 tested, 0.28% active | TRPM1 promoter luciferase, luminescence, 24 h; in the data active means inhibition above about 85%; inconclusive means no clear call, values can overlap the other calls; inactive means below about 68%;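 further: human melanocyte line stably carrying TRPM1 promoter luciferase reporter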
PD-1 reverse act – activators reversing PD-1 mediated T-cell inhibition; primary human CD4 T cells, PD-L1 beads, CellTiter-Glo 96 h; AID 2316; activation, % (no concentration beside the values); 29,000 tested, under 10 active; call rule not given here
Shh pathway inh – Sonic Hedgehog pathway inhibition. Shh-LIGHT2 Gli-luciferase reporter, 30 h. inhibition, % (concentration not given with the values). 22,000 tested, 2.1% active;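 active means mean inhibition across valid replicates above about 65%, limit read from the data; inconclusive means mean under the limit, yet half or more replicates past it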;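 further: pathway switched on by Shh-conditioned medium diluted 1 in 25 in low serum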
Each line names hits and unclear results; the compound was inactive in the other large screens.

CO[C@@]12[C@@H]3NC3CN1C1=C(C(=O)C(N)=C(C)C1=O)[C@@H]2COC(N)=O (stereo not given in full)	NOMO-1 viab 106, Shh pathway inh 67 (no result: PD-1 reverse act)
C[C@@H]1CN([C@H](C)CO)C(=O)Cc2cc(NS(C)(=O)=O)ccc2O[C@@H]1CN(C)Cc1ccc(Cl)c(Cl)c1	none
C[C@@H]1CN([C@@H](C)CO)C(=O)c2cc(NC(=O)NC3CCCCC3)ccc2O[C@@H]1CN(C)Cc1ccc(C(=O)Nc2ccccc2N)cc1	NOMO-1 viab 107 (no result: Shh pathway inh)
C[C@H]1CN([C@@H](C)CO)C(=O)Cc2cc(NC(=O)Nc3ccc(F)cc3)ccc2O[C@@H]1CN(C)Cc1ccc(C(=O)Nc2ccccc2N)cc1	none (no result: Shh pathway inh)
COc1cccc(C(=O)OCC(=O)c2ccccc2)c1OC	none
CCOC(=O)c1cnc2c(OC)cccc2c1NC1CCCCC1	NOMO-1 viab 118, Shh pathway inh inconclusive
COc1ccc(OC)c(NC(=O)CSc2nnc(-c3cccnc3)s2)c1	NOMO-1 viab 110 (no result: PD-1 reverse act, Shh pathway inh)
CCc1ccc(OCC(=O)Nc2sc3c(c2C(=O)OC)CCC3)c(Br)c1	none (no result: Shh pathway inh)
O=C(CCN1C(=O)C2C3c4ccccc4C(c4ccccc43)C2C1=O)Oc1cccc2cccnc12 (stereo not given)	NOMO-1 viab 118 (no result: Shh pathway inh)
COc1ccc2c(c1)OCC(Cc1ccc(OC)c(O)c1)C2=O (stereo not given)	NOMO-1 viab 109 (no result: PD-1 reverse act)
C[C@H]1CN([C@@H](C)CO)C(=O)Cc2cc(NS(=O)(=O)c3ccc(Cl)cc3)ccc2O[C@@H]1CN(C)Cc1ccccc1	NOMO-1 viab 107
COc1ccc(S(=O)(=O)Nc2ccc3c(c2)C(=O)N([C@H](C)CO)C[C@H](C)[C@H](CN(C)S(=O)(=O)c2ccc(Cl)cc2)OCCCC[C@@H](C)O3)cc1	NOMO-1 viab 107
O=C(O)CCN1C(=O)C2C3c4ccccc4C(c4ccccc43)C2C1=O (stereo not given)	none
N#Cc1c(NC(=O)CSc2nc(-c3ccccc3)cc(C(F)(F)F)n2)sc2c1CCCCC2	none (no result: Shh pathway inh)
COC(=O)c1ccc(NC(=O)CN(c2cc(Cl)c(Cl)cc2Cl)S(C)(=O)=O)cc1	none (no result: Shh pathway inh)
CCOC(=O)Nc1cc(=O)c2ccccc2o1	NOMO-1 viab 119
C[C@@H]1CCCCO[C@@H](CN(C)Cc2ccc(Cl)c(Cl)c2)[C@@H](C)CN([C@H](C)CO)C(=O)c2cc(NC(=O)Nc3ccc(C(F)(F)F)cc3)ccc2O1	NOMO-1 viab 105 (no result: Shh pathway inh)
C[C@@H]1CCCCO[C@H](CN(C)S(=O)(=O)c2ccc(Cl)cc2)[C@@H](C)CN([C@H](C)CO)C(=O)c2cc(NC(=O)Nc3ccc(C(F)(F)F)cc3)ccc2O1	NOMO-1 viab 98
Cc1ncc(CO)c(/C=N/O)c1O	none (no result: Shh pathway inh)
C[C@H]1CN([C@@H](C)CO)C(=O)c2cccc(NC(=O)c3ccc(-c4nccs4)cc3)c2O[C@@H]1CN(C)Cc1ccc(C(=O)O)cc1	none
O=C(Nc1ccc(NS(=O)(=O)c2cccc(C(=O)Nc3ccc(Br)cc3)c2)cc1)c1ccccc1	none (no result: Shh pathway inh)
O=C(CSc1n[nH]c(-c2ccc(Cl)cc2)n1)Nc1cccc(F)c1	none (no result: PD-1 reverse act, Shh pathway inh)
COc1ccc(C(=O)N2c3ccccc3CCc3ccccc32)cc1	NOMO-1 viab 103.9
O=C(Nc1ccccc1)c1ccc(S(=O)(=O)c2cccc(S(=O)(=O)N3CCOCC3)c2)cc1	none (no result: Shh pathway inh)
Cc1ccccc1NC(=O)CC(C(=O)O)N1CCOCC1 (stereo not given)	none (no result: Shh pathway inh)
CC(C)(C)C1CCC2(CC1)C(C#N)C2(C#N)C(=O)c1ccccc1 (stereo not given)	NOMO-1 viab 125, MITF inhib 85, Shh pathway inh inconclusive
C=CCn1c(-c2ccc(OC)cc2)c(C)sc1=Nc1ccc(C)cc1	none
Cc1noc(C)c1S(=O)(=O)Nc1ccc2c(c1)C(=O)N([C@H](C)CO)C[C@H](C)[C@H](CN(C)Cc1ccc(C(=O)Nc3ccccc3N)cc1)O2	NOMO-1 viab 108 (no result: Shh pathway inh)
CC(C)(C)NS(=O)(=O)c1ccc(NC(=O)CSc2nc3ccccc3s2)cc1	none (no result: Shh pathway inh)
COc1cc(-c2cc(=O)c3c(O)c(OC)c(OC)c(O)c3o2)ccc1O	none (no result: NOMO-1 viab, MITF inhib, PD-1 reverse act)
O=C(CSc1nnc(-c2cccc([N+](=O)[O-])c2)n1-c1ccccc1)c1ccc(Br)cc1	none (no result: Shh pathway inh)
O=S(=O)(NCCNC/C=C/c1ccc(Br)cc1)c1cccc2cnccc12	Shh pathway inh 81
COC(=O)c1ccc(Cl)c(NC(=O)CN(c2ccc(I)cc2)S(C)(=O)=O)c1	NOMO-1 viab 120.3 (no result: Shh pathway inh)
O=C(CC1(O)C(=O)N(Cc2cccc3ccccc23)c2ccccc21)c1ccc(F)cc1 (stereo not given)	NOMO-1 viab 84 (no result: PD-1 reverse act, Shh pathway inh)
O=[N+]([O-])c1cc(C(F)(F)F)ccc1NCCNS(=O)(=O)c1ccc2ccccc2c1	none (no result: Shh pathway inh)
COc1ccccc1OCC(=O)Nc1ccc(-c2nc3ccc(C)cc3[nH]2)cc1	NOMO-1 viab 110 (no result: Shh pathway inh)
C[C@@H]1CN([C@@H](C)CO)C(=O)c2cccc(NC(=O)c3ccc(-c4nccs4)cc3)c2O[C@@H]1CN(C)Cc1ccc(C(=O)O)cc1	none (no result: PD-1 reverse act)
COc1ccc(CN(C)C[C@@H]2Oc3c(NC(=O)Nc4ccc(C(F)(F)F)cc4)cccc3C(=O)N([C@H](C)CO)C[C@H]2C)cc1	NOMO-1 viab 105
Cc1nnc(SCC(=O)Nc2cc(Cl)ccc2Cl)s1	none (no result: Shh pathway inh)
Cc1noc(C)c1S(=O)(=O)Nc1ccc2c(c1)C(=O)N([C@@H](C)CO)C[C@H](C)[C@@H](CN(C)Cc1ccc(C(=O)Nc3ccccc3N)cc1)O2	none (no result: Shh pathway inh)
COc1ccccc1C(=O)NCCCn1cc(Br)c(C)n1	none (no result: Shh pathway inh)
C[C@@H]1CN([C@H](C)CO)C(=O)Cc2cc(NC(=O)Nc3ccc4c(c3)OCO4)ccc2O[C@H]1CN(C)S(=O)(=O)c1ccc(F)cc1	none
COc1cc([C@@H]2c3cc4c(cc3[C@H](O)[C@H]3COC(=O)[C@H]23)OCO4)cc(OC)c1OC	NOMO-1 viab 113, Shh pathway inh 91 (no result: PD-1 reverse act)
C[C@@H]1CCCCO[C@@H](CN(C)Cc2ccc3c(c2)OCO3)[C@@H](C)CN([C@H](C)CO)C(=O)c2cc(NC(=O)Nc3ccc(F)cc3)ccc2O1	none (no result: Shh pathway inh)
COc1cccc(C(=O)NC(c2ccccc2OC)c2c(O)ccc3ccccc23)c1 (stereo not given)	none (no result: Shh pathway inh)
O=[N+]([O-])c1nn(-c2ccccc2)n(O)c1=NC1CCN(Cc2ccccc2)CC1	NOMO-1 viab 114.3 (no result: PD-1 reverse act, Shh pathway inh)
C[C@H]1CN([C@@H](C)CO)C(=O)Cc2cc(NS(=O)(=O)c3ccc(F)cc3)ccc2O[C@@H]1CN(C)Cc1ccc(Cl)c(Cl)c1	none
O=C(NCc1ccco1)c1cccc(S(=O)(=O)N2CCCCCC2)c1	none (no result: Shh pathway inh)
C[C@@H]1CN([C@H](C)CO)C(=O)c2cccc(NC(=O)c3nc4ccccc4s3)c2O[C@H]1CN(C)Cc1ccc2c(c1)OCO2	NOMO-1 viab 98
Cc1ccc(S(=O)(=O)Nc2cccc3c2O[C@@H](CN(C)Cc2ccc(Oc4ccccc4)cc2)[C@@H](C)CN([C@H](C)CO)C3=O)cc1	NOMO-1 viab 85.7
N#Cc1c(NC(=O)CSc2n[nH]c(-c3ccc(Cl)cc3Cl)n2)sc2c1CCCC2	none (no result: Shh pathway inh)
COc1ccc(CN(C)C[C@H]2Oc3ccc(NC(=O)CCN4CCOCC4)cc3C(=O)N([C@H](C)CO)C[C@H]2C)cc1	none
O=C(NCCCO)C(=O)NCC1COc2ccccc2O1 (stereo not given)	none (no result: Shh pathway inh)
Cc1cc2ncn(CC(O)COc3ccc4cc(Br)ccc4c3)c2cc1C (stereo not given)	NOMO-1 viab inconclusive (no result: Shh pathway inh)
CCCCCCCC/C=C\CCCCCCCc1cccc(O)c1C(=O)O	Shh pathway inh 66
COc1ccc2c(c1)O[C@H]1c3ccc(O)cc3OC[C@@H]21	none
COc1ccc(CN(C)C[C@@H]2Oc3ccc(NC(=O)Nc4ccc(C(F)(F)F)cc4)cc3C(=O)N([C@H](C)CO)C[C@@H]2C)cc1	NOMO-1 viab 114
C[C@@H]1CN([C@@H](C)CO)C(=O)Cc2cc(NC(=O)Nc3cccc4ccccc34)ccc2O[C@@H]1CN(C)Cc1ccncc1	NOMO-1 viab 82
C[C@@H]1CN([C@@H](C)CO)C(=O)c2cccc(NC(=O)c3ccc(-c4nccs4)cc3)c2O[C@@H]1CN(C)Cc1ccc(C(=O)Nc2ccccc2N)cc1	NOMO-1 viab 141 (no result: Shh pathway inh)
